Laboratory results published in PubChem BioAssay (Tox21).
Several values for one entry are separate records, joined by “and”; a condition that tells them apart may be missing. Identical values can stand only once. Inconclusive results are not listed. A call without a number means that no potency is given here. Some structures have more than one record in an assay (separate samples or runs), and their calls can disagree. Activity calls are given as the source filed them. Calls follow the shape of the dose curve; as a rule, active = well fitted curve in the direction sought with a large enough effect in the repeat runs; inconclusive = weak or mixed curves; inactive = no such curve, though single readings can be large; an effect the other way counts as inactive or inconclusive.

How the values were obtained:
[1] = Caspase-3/7 induction in HepG2 cells by small molecules, qHTS cell viability counter screen (AID 1346981); also: nearly all actives have a fitted effect of over 30% in size; also: potency is read from the fitted curve at half-maximal effect
Summary of the method: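 Treatment of HepG2 cells with DMSO-delivered compounds ran 16 hr at 37 C following a 5-hr pre-incubation of 2,000 cells/well. CellTiter-Fluor fluorescence, read after 1 hr, served as the viability measure in a qHTS format.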

[2] = molecular target: Nuclear receptor subfamily 1 group I member 2 (Homo sapiens) (UniProt O75469); assay: Human pregnane X receptor (PXR) small molecule agonists, qHTS assay (AID 1346982); also: nearly all actives have a fitted effect of over 35% in size; also: potency is read from the fitted curve at half-maximal effect
Summary of the method: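 Stable HepG2 line reporting PXR-mediated CYP3A4 expression via luciferase. Treatment: 24 hr with compounds in DMSO at 37 C. Detection: ONE-Glo luminescence.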

[3] = molecular target: Cytochrome P450 2D6 (Homo sapiens) (UniProt P10635); assay: Cytochrome P450 Family 2 Subfamily D Member 6 (CYP2D6) small molecule antagonists: luciferase reporter qHTS assay (AID 1671196); also: nearly all actives have a fitted effect of over 50% in size; also: potency is read from the fitted curve at half-maximal effect
Summary of the method: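 Chemicals tested for interference with CYP2D6 activity; proluciferin substrate, NADPH regeneration, 1 h at room temperature, luminescent detection.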

[4] = molecular target: Cytochrome P450 2C19 (Homo sapiens) (UniProt P33261); assay: Cytochrome P450 Family 2 Subfamily C Member 19 (CYP2C19) small molecule antagonists: luciferase reporter qHTS assay (AID 1671197); also: nearly all actives have a fitted effect of over 65% in size; also: potency is read from the fitted curve at half-maximal effect
Summary of the method: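 P450-Glo CYP2C19 system: enzyme-substrate mix with compound 10 min at room temperature, then NADPH regeneration solution, 1 h at 37C. Proluciferin-to-luciferin conversion detected by luminescence after 20 min with detection reagent; ketoconazole as positive control.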

[5] = molecular target: Cytochrome P450 2C9 (Homo sapiens) (UniProt P11712); assay: Cytochrome P450 Family 2 Subfamily C Member 9 (CYP2C9) small molecule antagonists: luciferase reporter qHTS assay (AID 1671198); also: nearly all actives have a fitted effect of over 50% in size; also: potency is read from the fitted curve at half-maximal effect
Summary of the method: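 CYP2C9 activity was measured with a P450-Glo proluciferin substrate. Enzyme–substrate mix was held with compound for 10 min at room temperature, then NADPH regeneration solution was added for 1 h at 37C. Luciferin product was read as luminescence.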

[6] = molecular target: Cytochrome P450 1A2 (Homo sapiens) (UniProt P05177); assay: Cytochrome P450 Family 1 Subfamily A Member 2 (CYP1A2) small molecule antagonists: luciferase reporter qHTS assay (AID 1671199); also: nearly all actives have a fitted effect of over 50% in size; also: potency is read from the fitted curve at half-maximal effect
Summary of the method: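 Read-out is luminescence from luciferin detection reagent (20 min) proportional to CYP1A2 activity; compounds in DMSO preincubated 10 min with enzyme and proluciferin substrate, then NADPH regeneration solution, 1 h, room temperature.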

[7] = molecular target: Voltage-gated inwardly rectifying potassium channel KCNH2 (Homo sapiens) (UniProt Q12809); assay: Human Ether-a-go-go-Related Gene (hERG) channel small molecule antagonists: fluorescence cell-based qHTS assay (AID 1671200);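 also: hERG-expressing U2OS cells given a thallium stimulus after FluxOR II dye loading; series mostly up to about 77 µM; nearly all actives have a fitted effect of over 50% in size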
Summary of the method: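 Cell line hERG-U2OS; dye FluxOR II, 1 h RT dark; Tl+ stimulus; ex 480/em 540 nm, read each second for 2 min.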

[8] = molecular target: Cytochrome P450 3A4 (Homo sapiens) (UniProt P08684); assay: Cytochrome P450 Family 3 Subfamily A Member 4 (CYP3A4) small molecule antagonists: luciferase reporter qHTS assay (AID 1671201); also: nearly all actives have a fitted effect of over 50% in size; also: potency is read from the fitted curve at half-maximal effect
Summary of the method: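 Room-temperature assay throughout: 10 min compound–enzyme/substrate preincubation, 1 h reaction after NADPH regeneration solution, 20 min detection. Luciferin formed from proluciferin substrate is quantified by luminescence.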

Chain of Cytochrome P450 2C19 (Homo sapiens) (P33261 whole entry, looked up): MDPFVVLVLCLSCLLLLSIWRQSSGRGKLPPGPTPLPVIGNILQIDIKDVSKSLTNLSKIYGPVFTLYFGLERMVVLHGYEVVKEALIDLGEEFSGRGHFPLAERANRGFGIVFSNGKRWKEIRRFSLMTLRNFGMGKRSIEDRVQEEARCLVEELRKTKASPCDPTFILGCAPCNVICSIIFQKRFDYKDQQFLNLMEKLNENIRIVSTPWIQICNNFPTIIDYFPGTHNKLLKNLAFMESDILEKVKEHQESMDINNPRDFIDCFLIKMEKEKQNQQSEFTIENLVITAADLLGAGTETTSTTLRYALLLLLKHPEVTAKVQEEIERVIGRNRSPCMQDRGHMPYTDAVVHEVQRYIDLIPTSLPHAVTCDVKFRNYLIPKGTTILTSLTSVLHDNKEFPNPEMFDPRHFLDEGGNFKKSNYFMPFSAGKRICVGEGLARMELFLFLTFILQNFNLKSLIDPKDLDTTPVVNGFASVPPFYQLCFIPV
Chain of Cytochrome P450 2C9 (Homo sapiens) (P11712 whole entry, looked up): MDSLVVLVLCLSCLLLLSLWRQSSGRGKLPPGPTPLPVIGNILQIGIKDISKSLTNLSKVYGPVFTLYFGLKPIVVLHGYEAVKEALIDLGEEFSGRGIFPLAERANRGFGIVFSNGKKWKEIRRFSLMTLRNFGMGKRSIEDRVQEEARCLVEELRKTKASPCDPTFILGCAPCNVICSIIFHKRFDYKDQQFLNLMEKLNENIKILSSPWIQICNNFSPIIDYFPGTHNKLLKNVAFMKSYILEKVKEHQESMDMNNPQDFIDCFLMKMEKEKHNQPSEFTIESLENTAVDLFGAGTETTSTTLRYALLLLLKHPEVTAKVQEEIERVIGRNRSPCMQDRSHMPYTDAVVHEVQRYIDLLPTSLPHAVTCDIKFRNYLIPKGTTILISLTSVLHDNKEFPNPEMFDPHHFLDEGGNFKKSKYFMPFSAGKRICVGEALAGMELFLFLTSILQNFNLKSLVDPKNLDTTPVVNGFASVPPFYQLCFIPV
Chain of Nuclear receptor subfamily 1 group I member 2 (Homo sapiens) (O75469 whole entry, looked up): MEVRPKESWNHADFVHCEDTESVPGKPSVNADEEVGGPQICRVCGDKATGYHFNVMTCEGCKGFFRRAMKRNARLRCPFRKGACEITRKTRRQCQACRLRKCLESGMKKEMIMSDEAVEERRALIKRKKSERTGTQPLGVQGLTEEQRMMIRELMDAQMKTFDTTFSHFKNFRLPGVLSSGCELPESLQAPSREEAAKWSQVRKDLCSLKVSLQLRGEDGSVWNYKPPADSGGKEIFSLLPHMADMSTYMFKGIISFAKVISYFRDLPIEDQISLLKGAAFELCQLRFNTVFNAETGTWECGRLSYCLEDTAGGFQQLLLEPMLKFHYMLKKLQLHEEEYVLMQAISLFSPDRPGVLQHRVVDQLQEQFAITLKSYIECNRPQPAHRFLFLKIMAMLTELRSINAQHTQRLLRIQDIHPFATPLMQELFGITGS
Chain of Cytochrome P450 1A2 (Homo sapiens) (P05177 whole entry, looked up): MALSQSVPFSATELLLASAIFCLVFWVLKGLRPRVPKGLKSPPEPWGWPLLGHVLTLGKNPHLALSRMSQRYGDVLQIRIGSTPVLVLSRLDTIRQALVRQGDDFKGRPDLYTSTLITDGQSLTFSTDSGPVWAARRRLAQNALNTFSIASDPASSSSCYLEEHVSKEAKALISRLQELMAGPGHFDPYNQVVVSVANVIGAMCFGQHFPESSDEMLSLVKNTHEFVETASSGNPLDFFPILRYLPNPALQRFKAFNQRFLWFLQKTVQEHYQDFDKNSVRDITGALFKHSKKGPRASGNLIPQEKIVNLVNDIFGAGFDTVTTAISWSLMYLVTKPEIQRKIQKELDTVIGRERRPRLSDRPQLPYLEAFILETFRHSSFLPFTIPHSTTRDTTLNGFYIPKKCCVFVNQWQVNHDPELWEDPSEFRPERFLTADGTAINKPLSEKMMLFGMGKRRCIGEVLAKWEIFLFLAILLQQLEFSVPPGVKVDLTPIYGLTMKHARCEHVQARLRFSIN
Chain of Voltage-gated inwardly rectifying potassium channel KCNH2 (Homo sapiens) (Q12809 whole entry, looked up): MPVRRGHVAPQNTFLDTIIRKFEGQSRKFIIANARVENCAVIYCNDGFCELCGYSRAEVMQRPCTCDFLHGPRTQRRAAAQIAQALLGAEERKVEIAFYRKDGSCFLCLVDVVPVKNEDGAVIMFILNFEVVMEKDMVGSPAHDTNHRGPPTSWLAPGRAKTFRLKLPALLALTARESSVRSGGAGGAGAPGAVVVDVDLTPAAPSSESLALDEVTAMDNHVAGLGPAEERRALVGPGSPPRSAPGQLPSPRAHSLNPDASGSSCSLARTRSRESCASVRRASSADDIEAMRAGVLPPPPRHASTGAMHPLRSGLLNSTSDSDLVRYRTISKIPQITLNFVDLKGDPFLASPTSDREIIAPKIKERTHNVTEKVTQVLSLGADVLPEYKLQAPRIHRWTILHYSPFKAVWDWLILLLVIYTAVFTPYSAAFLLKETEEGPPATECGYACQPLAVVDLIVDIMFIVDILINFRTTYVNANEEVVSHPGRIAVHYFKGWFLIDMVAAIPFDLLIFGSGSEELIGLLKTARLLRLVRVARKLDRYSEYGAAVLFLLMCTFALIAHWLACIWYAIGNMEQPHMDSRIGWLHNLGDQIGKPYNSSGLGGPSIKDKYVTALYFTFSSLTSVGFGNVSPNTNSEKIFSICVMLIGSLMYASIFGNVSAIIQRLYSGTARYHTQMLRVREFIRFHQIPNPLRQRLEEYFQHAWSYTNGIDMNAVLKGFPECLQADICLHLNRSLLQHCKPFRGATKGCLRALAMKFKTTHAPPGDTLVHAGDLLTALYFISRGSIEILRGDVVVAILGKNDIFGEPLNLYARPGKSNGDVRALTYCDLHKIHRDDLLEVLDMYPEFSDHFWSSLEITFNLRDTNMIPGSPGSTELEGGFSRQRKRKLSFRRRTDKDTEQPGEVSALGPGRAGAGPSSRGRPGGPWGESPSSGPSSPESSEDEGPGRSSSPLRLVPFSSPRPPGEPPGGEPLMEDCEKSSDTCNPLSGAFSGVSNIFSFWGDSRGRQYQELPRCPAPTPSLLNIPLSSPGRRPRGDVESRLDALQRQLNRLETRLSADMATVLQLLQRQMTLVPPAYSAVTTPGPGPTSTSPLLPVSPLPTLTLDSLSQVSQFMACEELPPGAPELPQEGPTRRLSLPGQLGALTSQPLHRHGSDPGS
Chain of Cytochrome P450 2D6 (Homo sapiens) (P10635 whole entry, looked up): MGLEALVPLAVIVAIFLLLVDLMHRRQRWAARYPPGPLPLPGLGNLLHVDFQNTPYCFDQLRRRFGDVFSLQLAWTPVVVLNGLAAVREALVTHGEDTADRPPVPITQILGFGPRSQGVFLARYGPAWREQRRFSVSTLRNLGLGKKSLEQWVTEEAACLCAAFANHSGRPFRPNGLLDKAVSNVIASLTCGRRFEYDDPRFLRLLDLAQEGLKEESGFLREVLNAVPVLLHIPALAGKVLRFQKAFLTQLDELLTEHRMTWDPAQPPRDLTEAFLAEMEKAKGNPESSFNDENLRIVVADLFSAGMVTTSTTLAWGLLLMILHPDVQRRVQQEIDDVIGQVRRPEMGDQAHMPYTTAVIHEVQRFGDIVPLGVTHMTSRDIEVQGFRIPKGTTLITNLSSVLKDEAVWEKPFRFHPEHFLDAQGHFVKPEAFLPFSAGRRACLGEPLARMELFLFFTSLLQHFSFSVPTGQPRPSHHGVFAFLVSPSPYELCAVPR
Chain of Cytochrome P450 3A4 (Homo sapiens) (P08684 whole entry, looked up): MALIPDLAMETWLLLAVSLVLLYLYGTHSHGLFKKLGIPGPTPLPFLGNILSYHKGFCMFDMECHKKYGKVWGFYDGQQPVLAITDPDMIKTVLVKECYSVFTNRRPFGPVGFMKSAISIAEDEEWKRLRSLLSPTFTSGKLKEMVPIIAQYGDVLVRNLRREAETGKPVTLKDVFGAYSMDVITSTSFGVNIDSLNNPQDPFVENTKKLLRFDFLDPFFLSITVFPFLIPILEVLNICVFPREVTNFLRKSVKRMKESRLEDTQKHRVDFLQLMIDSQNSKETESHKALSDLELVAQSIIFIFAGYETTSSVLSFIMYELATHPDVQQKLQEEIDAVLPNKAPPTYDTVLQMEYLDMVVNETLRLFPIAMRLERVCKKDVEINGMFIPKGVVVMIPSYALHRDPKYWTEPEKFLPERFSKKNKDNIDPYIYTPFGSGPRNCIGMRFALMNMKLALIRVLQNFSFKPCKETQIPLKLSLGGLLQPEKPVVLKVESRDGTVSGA

CCCCCCCCCC
Potency [1]: inactive | Potency [2]: inactive | Potency [3]: inactive | Potency [4]: inactive and 71 µM (active) | Potency [5]: inactive and 79.6 µM (active) | Potency [6]: inactive | outcome [7]: inactive | Potency [8]: inactive

COc1ccc2cc([C@H](C)C(=O)O)ccc2c1
Potency [1]: inactive

CC1CCC2CC1C2(C)C (stereo not drawn)
Potency [1]: inactive | Potency [2]: inactive | Potency [3]: 21.6 µM (active) and inactive | Potency [4]: inactive | Potency [5]: inactive | Potency [6]: inactive | outcome [7]: inactive | Potency [8]: inactive and 39.9 µM (active)

CCC(O)OC(O)CC (stereo not drawn)
Potency [1]: inactive | Potency [2]: inactive | Potency [3]: 36 µM (active) and inactive | Potency [5]: inactive | Potency [6]: inactive | outcome [7]: inactive | Potency [8]: inactive

O=C(O)c1ccccc1C(c1ccc(O)cc1)c1ccc(O)cc1
Potency [1]: inactive | Potency [2]: 2.44 µM (active) and inactive | Potency [3]: inactive | Potency [4]: inactive | Potency [6]: inactive | outcome [7]: inactive | Potency [8]: inactive

Nc1cc([N+](=O)[O-])ccc1O
Potency [1]: 48.6 µM (active) and 68.2 µM (active) | Potency [2]: inactive | Potency [3]: inactive | Potency [5]: 31.7 µM (active) and 39.7 µM (active) | Potency [6]: 39.9 µM (active) | outcome [7]: inactive | Potency [8]: inactive

CCCC(C)=O
Potency [1]: inactive | Potency [2]: inactive | Potency [3]: inactive | Potency [5]: inactive | Potency [6]: inactive | outcome [7]: inactive | Potency [8]: inactive

O=S(=O)(O)c1ccc2ccccc2c1
Potency [1]: inactive | Potency [2]: inactive | Potency [3]: inactive | Potency [4]: inactive | Potency [5]: inactive | Potency [6]: inactive | outcome [7]: inactive | Potency [8]: inactive

O=C(O)c1cc(C(=O)O)cc(S(=O)(=O)O)c1
Potency [1]: inactive | Potency [2]: inactive | Potency [3]: 36 µM (active) | Potency [5]: inactive | Potency [6]: inactive and 39.9 µM (active) | outcome [7]: inactive | Potency [8]: inactive

CCN(CC)c1ccc(C(=O)c2ccccc2C(=O)O)c(O)c1
Potency [1]: inactive | Potency [2]: 27.4 µM (active) and 19.3 µM (active) | Potency [3]: inactive | Potency [4]: 71.3 µM (active) and inactive | Potency [5]: 35.7 µM (active) and 31.7 µM (active) | outcome [7]: inactive | Potency [8]: inactive

CCCCCC1=CCCC1=O
Potency [1]: inactive | Potency [2]: 62.4 µM (active) and inactive | Potency [3]: inactive | Potency [4]: 20.4 µM (active) and inactive | outcome [7]: inactive | Potency [8]: inactive

C=C(C)C(=O)Nc1ccc(Cl)c(Cl)c1
Potency [1]: inactive | Potency [2]: 61.8 µM (active) and 54.3 µM (active) | Potency [3]: inactive | Potency [5]: 36 µM (active) and 63 µM (active) | Potency [6]: 2.86 µM (active) and 5 µM (active) | outcome [7]: inactive | Potency [8]: inactive

CC(C)(C)[C@@H](O)[C@@H](Cc1ccc(Cl)cc1)n1cncn1
Potency [1]: inactive | Potency [2]: 34.1 µM (active) | Potency [3]: 71 µM (active) | Potency [4]: 250 nM (active) and 159 nM (active) | Potency [5]: 11.2 µM (active) and 22.4 µM (active) | outcome [7]: inactive | Potency [8]: 112 nM (active) and 200 nM (active)

O=C(O)c1cc(=O)c2c(OCC(O)COc3cccc4oc(C(=O)O)cc(=O)c34)cccc2o1
Potency [1]: inactive | Potency [2]: inactive | Potency [3]: inactive | Potency [5]: inactive | Potency [6]: inactive | outcome [7]: inactive | Potency [8]: inactive

c1ccc(OCCOc2ccccc2)cc1
Potency [1]: inactive | Potency [2]: 61.1 µM (active) and 24.3 µM (active) | Potency [3]: inactive | Potency [4]: 5.02 µM (active) and 5.03 µM (active) | Potency [5]: 28.2 µM (active) and 22.4 µM (active) | outcome [7]: inactive | Potency [8]: inactive

CC(=O)CC(=O)Nc1ccccc1
Potency [1]: inactive | Potency [2]: inactive | Potency [3]: inactive | Potency [4]: 70.9 µM (active) | Potency [6]: 35.5 µM (active) and 39.9 µM (active) | outcome [7]: inactive | Potency [8]: inactive

CC(=O)c1ccccc1
Potency [1]: inactive | Potency [2]: inactive | Potency [3]: inactive | Potency [4]: 41.4 µM (active) and inactive | Potency [5]: inactive | outcome [7]: inactive | Potency [8]: inactive

C=C(C)C(=O)O[C@H]1C[C@@H]2CC[C@@]1(C)C2(C)C
Potency [1]: inactive | Potency [2]: inactive | Potency [3]: inactive | Potency [5]: inactive | Potency [6]: inactive | outcome [7]: inactive | Potency [8]: inactive

c1ccc2c(c1)ccc1ccccc12
Potency [1]: inactive | Potency [2]: inactive | Potency [3]: inactive | Potency [4]: 77.5 µM (active) and 39.9 µM (active) | Potency [6]: 6.16 µM (active) and 3.99 µM (active) | outcome [7]: inactive | Potency [8]: inactive

OCC(CO)(CBr)CBr
Potency [1]: inactive | Potency [2]: inactive | Potency [3]: inactive | Potency [4]: inactive | Potency [5]: inactive | outcome [7]: inactive | Potency [8]: inactive

COc1ccc(Nc2ccccc2)c(C)c1
Potency [1]: inactive | Potency [2]: inactive and 54.5 µM (active) | Potency [3]: inactive | Potency [4]: inactive and 3.17 µM (active) | Potency [5]: inactive | outcome [7]: inactive | Potency [8]: inactive
